# Source: publication PMC4336329 (PLoS ONE, 2015)
# Hit rate of the full screen: of about 310,000 compounds, about 14,000 (4.5%) showed an effect of 50% or more. The effect is printed as a negative number. Many of the other results were omitted from the sample, so strong results are more common in it than they were.
# Molecular target: human ether-à-go-go-related gene (hERG) potassium channel (human, UniProt Q12809)
# Experiment: primary screen, population patch clamp on CHO cells stably expressing hERG; higher = less effect of the substance
# 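Also: peak tail current of the secondary pulse compared with the same well before compound.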
# human ether-à-go-go-related gene (hERG) potassium channel, sequence (Q12809 whole entry, looked up): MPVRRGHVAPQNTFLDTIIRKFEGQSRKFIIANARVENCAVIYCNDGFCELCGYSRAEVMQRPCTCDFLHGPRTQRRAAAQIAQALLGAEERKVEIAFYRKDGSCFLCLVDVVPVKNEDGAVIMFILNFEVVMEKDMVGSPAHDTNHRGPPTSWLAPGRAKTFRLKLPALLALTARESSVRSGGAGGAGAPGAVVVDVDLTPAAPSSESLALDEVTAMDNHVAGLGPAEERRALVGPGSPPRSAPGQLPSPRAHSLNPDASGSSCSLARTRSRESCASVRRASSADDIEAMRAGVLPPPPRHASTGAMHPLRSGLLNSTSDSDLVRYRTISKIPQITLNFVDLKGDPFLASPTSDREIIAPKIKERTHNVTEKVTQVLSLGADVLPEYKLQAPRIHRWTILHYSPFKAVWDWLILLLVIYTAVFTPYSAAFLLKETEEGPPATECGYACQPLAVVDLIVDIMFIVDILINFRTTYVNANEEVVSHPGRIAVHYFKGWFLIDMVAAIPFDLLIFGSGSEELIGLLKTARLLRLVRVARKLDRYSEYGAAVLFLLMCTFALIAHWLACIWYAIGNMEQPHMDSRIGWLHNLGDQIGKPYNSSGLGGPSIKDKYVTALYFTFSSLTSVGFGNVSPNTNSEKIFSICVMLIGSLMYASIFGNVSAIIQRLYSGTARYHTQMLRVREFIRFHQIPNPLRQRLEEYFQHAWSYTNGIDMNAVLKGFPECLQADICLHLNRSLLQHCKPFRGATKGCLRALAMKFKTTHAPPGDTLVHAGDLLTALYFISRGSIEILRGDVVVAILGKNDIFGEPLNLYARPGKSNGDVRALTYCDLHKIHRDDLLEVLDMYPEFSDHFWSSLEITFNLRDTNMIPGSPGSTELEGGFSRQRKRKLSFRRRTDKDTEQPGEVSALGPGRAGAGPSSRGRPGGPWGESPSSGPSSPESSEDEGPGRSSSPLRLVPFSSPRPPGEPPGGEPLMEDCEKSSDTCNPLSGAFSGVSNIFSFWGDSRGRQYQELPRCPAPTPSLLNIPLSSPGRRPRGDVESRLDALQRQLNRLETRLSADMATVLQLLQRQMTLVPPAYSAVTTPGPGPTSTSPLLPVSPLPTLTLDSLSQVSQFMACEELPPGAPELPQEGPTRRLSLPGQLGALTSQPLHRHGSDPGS
row,Compound,"hERG current change (%, negative = inhibition) at 10uM [%]"
1,COc1ccc(NC(=O)CCN2CCN(S(=O)(=O)c3ccc(Cl)cc3)CC2)cc1,-27.1
2,COc1ccc(-c2ccc(SCC(=O)NCc3ccco3)nn2)cc1,-8.73
3,COc1ccc(CC(=O)NNS(=O)(=O)c2ccc(F)cc2)cc1OC,0.969
4,CC(C)CC(c1nnnn1CCc1ccccc1)N1CCN(C(=O)c2ccco2)CC1 (centres unmarked),-46.6
5,CCc1cc(CNC(=O)c2cccc(OC3CCN(S(C)(=O)=O)CC3)c2)on1,-70.3
6,O=C1CN(C(=O)c2ccccc2Br)C(c2ccc(F)cc2)c2cc(F)ccc2N1 (centres unmarked),-61.6
7,CC1=C(C(=O)Nc2ccccn2)C(c2ccccc2)n2ncnc2N1 (centres unmarked),13.7
8,COc1ccc(N2CCN(S(=O)(=O)CCNC(=O)c3ccc(Br)o3)CC2)cc1,10.6
9,CCC(C(=O)Nc1ccccc1OC)n1c(C(=O)OC)cc2ccsc21 (centres unmarked),-11.3
10,COc1cccc(NC(=S)N(Cc2ccc(C)cc2)Cc2ccccn2)c1,-30.2
11,CCc1cc2c(cc3c(=O)n(CC(=O)NCCCN(CC)CC)nc(CC)n32)s1,-34.9
12,CCCn1c2ccc(C)cc2c2nnc(SCCN3CCOCC3)nc21,-32.5
13,COc1ccc(N2CCN(CCC(=O)c3ccc4ccccc4c3)CC2)cc1,-11.2
14,Cc1cccc(NC(=S)Nc2cccc3ccccc23)c1,15.9
15,Brc1ccccc1OCCCCN1CCCCC1,-39.1
16,CCc1ccc(CN(C(=O)COc2c(C)cccc2C)C2CCS(=O)(=O)C2)cc1 (centres unmarked),-12.2
17,CCOC(=O)N1CCN(C(=O)c2csc3c2CCCCC3)CC1,8.08
18,Cc1cccc(NCc2nc3ccccc3n2Cc2ccccc2)c1,-13.1
19,Cc1ccc(/C(=C\CN2CCCC2)c2ccccn2)cc1.Cl,-55.4
20,CCCCCn1c(N2CCC(Cc3ccccc3)CC2)nc2c1c(=O)[nH]c(=O)n2C,-11
21,CCN(CC)CCn1c2ccccc2c2cnc(N)c(C#N)c21,-60.5
22,O=C(NCc1ccccn1)C1CCN(S(=O)(=O)c2cccs2)CC1,-15.8
23,N#Cc1nc(-c2ccco2)oc1N1CCCC1,-11.1

row,Compound,"hERG current change (%, negative = inhibition) at 10uM [%]"
1,Cc1ccc(C)c(OCC(O)CN2CCc3ccccc3C2)c1C.Cl (centres unmarked),-65.3
2,CC(C)CCn1c(CN2CCN(Cc3ccccc3)CC2)nc2c1c(=O)[nH]c(=O)n2C,-17.6
3,CCc1c(O)nc(SCC(=O)Nc2nc3ccccc3s2)n(-c2ccc(C)cc2)c1=O,-17.8
4,Cc1ccccc1C1=NC(C(F)(F)F)(C(F)(F)F)c2c(n(-c3ccc(F)cc3)c(=O)[nH]c2=O)N1,12.5
5,COc1ccc(C(=O)N(c2ccc(C)cc2)C2C=CS(=O)(=O)C2)cc1OC (centres unmarked),9.79
6,Cc1cc(CNC(=O)Cn2cc([N+](=O)[O-])cn2)c2ccccc2n1,-11.5
7,Cc1ccc(C2N(c3ccccc3)C(=S)N3CCCN23)cc1 (centres unmarked),7
8,CCN1CCN(c2ccc(S(=O)(=O)N3CCCCC3)cc2NC(=O)/C=C/c2ccc(F)cc2)CC1,-48.1
9,CC(=O)Nc1cc(C(=O)NCCN2CCN(Cc3ccccc3)CC2)ccc1Sc1ccc(C)cc1,-63.6
10,COc1ccc(/C=C/C(=O)N(Cc2cccs2)C2CCS(=O)(=O)C2)cc1 (centres unmarked),-48.6
11,O=C(O)c1ccc(/C=N/NC(=O)c2ccc3c(c2)OCCO3)cc1,16.1
12,O=C(CN1CCN(C/C=C/c2ccccc2)CC1)NCc1ccc(Cl)cc1,-78
13,NCC(O)CN(c1ccccc1)c1ccccc1 (centres unmarked),12
14,COc1ccccc1OCC(O)COC(N)=O (centres unmarked),10.3
15,CCCCOc1cc(C(=O)OCCN(CC)CC)ccc1N.Cl,-53.6
16,O=C(NCc1cc([N+](=O)[O-])ccc1O)c1cccc(NS(=O)(=O)c2ccccc2)c1,18.3
17,CCCCN1CCC(COC(=O)c2cc(Cl)c(N)c3c2OCCO3)CC1.Cl,-59.4
18,Cc1ccc2nc(Cl)c(C3CC(c4ccco4)=NN3S(C)(=O)=O)cc2c1 (centres unmarked),-62.6
19,CN1CCCC(OC(=O)c2ccc(S(=O)(=O)N(C)C)cc2)C1.Cl (centres unmarked),8.58
20,COc1cccc(/C=C/C(=O)NCCc2ccc(OC)c(OC)c2)c1,-16.3
21,Cc1cc(S(=O)(=O)Nc2cccc(C(=O)O)c2)c(C)c(S(=O)(=O)c2ccc(Cl)cc2)c1,18.8
22,Cc1ccc(C(=O)N2CCN(c3ccc(Cl)cc3)CC2)cc1,-61.1
23,O=C(CCc1nc(-c2ccccc2F)no1)NCCN1CCOCC1,6.22

row,Compound,"hERG current change (%, negative = inhibition) at 10uM [%]"
1,COC(=O)CSc1ccsc1C(=O)O,5.72
2,CCOC(=O)C1(CC2CC2)CCN(Cc2ccc(O)c(Cl)c2)CC1,-41.6
3,Cc1sc2c(c1C)C(c1cccs1)=NCC(=O)N2CC(=O)NCc1cccs1,-56.2
4,Cc1ncc(CN2CCCC(C(=O)Nc3ccc(-c4ccco4)cc3)C2)cn1 (centres unmarked),-11.5
5,Cc1ccc(Cn2nnnc2CN2CCC(NC(=O)C(C)(C)C)CC2)cc1.Cl,0.395
6,COC(=O)c1ccc([C@H]2C=C(C(=O)O)O[C@@H](OCc3ccc(CO)cc3)C2)cc1,13.6
7,COc1ccc(/C=C(\C#N)C(=O)OCC(=O)Nc2ccc(C(C)(C)C)cc2)cc1,0.425
8,O=C(CN1CCN(S(=O)(=O)c2ccc(Br)cc2)CC1)N/N=C/c1ccncc1,-70.6
9,O=C(CNS(=O)(=O)c1ccc(Br)cc1)OCc1cc(=O)n2cc(Br)ccc2n1,-26
10,COc1ccc(N(CC(=O)Nc2ccc3c(c2)OCCO3)S(=O)(=O)c2c(C)noc2C)cc1,-6.74
11,O=S(=O)(/C=C/c1cccc(Br)c1)N1CCOCC1,-6.85
12,COc1cc(C(=O)Nc2ccc(S(=O)(=O)NC(C)C)cc2)cc(OC)c1OC,-2.49
13,O=C(OCc1ccc(F)cc1)c1cc(S(=O)(=O)N2CCCCC2)ccc1N1CCOCC1,2.16
14,OCCC1CN(Cc2cccn2-c2cccnc2)CCN1Cc1ccc(F)cc1 (centres unmarked),-56.9
15,O=C(CSc1nnc(-c2cccnc2)o1)N1CCCCC1,9.4
16,Cc1cc2cc(CCNC(=O)c3ccc(S(=O)(=O)N4CCOCC4)cc3)c(=O)[nH]c2cc1C,6.3
17,CC(C)c1nnc(NC(=O)c2cnccn2)s1,16.2
18,Cc1ccc(-c2nn(Cc3ccccc3)cc2C=O)cc1C,-13.9
19,CCCCCOC(=O)Cn1c(=O)oc2ccc(C)cc21,-10.6
20,COc1cc(OC)cc(C(=O)NC(=S)Nc2ccc3[nH]c(=O)[nH]c3c2)c1,-27
21,O=C(OCC1CC(c2ccccc2)=NO1)c1ccc(Cl)cc1 (centres unmarked),18.6
22,Cc1ccc(S(=O)(=O)Nc2cc(C)on2)cc1,15.4
23,COc1ccc(C(c2sc3nc(C)nn3c2O)N2CCN(Cc3ccccc3)CC2)cc1OC (centres unmarked),-18.3

row,Compound,"hERG current change (%, negative = inhibition) at 10uM [%]"
1,O=C1CN(C(=O)CN2CCOCC2)C(c2ccccc2)c2cc(Br)ccc2N1 (centres unmarked),-32.3
2,COc1cccc(-n2c(C)c3c(OC)cccc(=O)c3c2C)c1,-11.8
3,Cc1cc(C)cc(NC(=S)N2CCN(c3ncccn3)CC2)c1,13
4,Cl.O=C1C2C3C=CC(C4CC34)C2C(=O)N1CCCCN1CCN(c2ccc(F)cc2)CC1 (centres unmarked),-69.3
5,COc1ccc(CN(C)CC(=O)N(C)CC(=O)Nc2ccccc2Br)cc1F,-39.1
6,C/C(=N\Nc1cc(N2CCOCC2)ncn1)c1cccc([N+](=O)[O-])c1,4.5
7,Cc1ccccc1OCC(=O)NNC=O,22.9
8,O=C(Nc1ccc(N2CCCC2)cc1)c1ccc(Br)o1,-20.8
9,CCN(CC)CCCNC(=O)c1cc2c(Cl)nc3ccccc3c2s1,-47.1
10,Cc1ccc(NC(=O)COC(=O)CCc2ccc(S(=O)(=O)N3CCOCC3)cc2)cc1F,-11
11,CC(=O)N1CCN(CCN=CC2=C(O)CC(c3ccco3)CC2=O)CC1 (centres unmarked),1.17
12,O=C(Cn1nnc(N2CCCC2)n1)N/N=C/c1ccc(Cl)cc1,13.1
13,COc1ccc(/C=N/NC(=O)C(C)N(c2ccc(OC)cc2)S(C)(=O)=O)cc1 (centres unmarked),-8.54
14,COc1ccccc1-n1cnc2sc(C)c(C)c2c1=O,5.71
15,Cc1ccsc1C(=O)C1CCCN(Cc2ccc(O)cc2)C1 (centres unmarked),-22.9
16,CC(=O)Nc1cccc(C(=O)OC(C)C(=O)N2CCc3ccccc32)c1 (centres unmarked),-33.2
17,CCOC(=O)C1CCCN(c2nc3ccccc3nc2C(C#N)C(=O)OC(C)COC)C1 (centres unmarked),-55.2
18,CCCCNC(=O)c1cn(CC)c2ccc(S(=O)(=O)N3CCCC3)cc2c1=O,-38.1
19,O=C(OCc1ccc(Br)cc1)c1cccc(S(=O)(=O)N2CCCC2)c1,-6.47
20,CC(=O)Nc1ccc(C2=NN(c3ccccc3)C(c3cccs3)C2)cc1 (centres unmarked),7.7
